# Laboratory results taken from PubChem BioAssay.
# Test: compound effects on lung adenocarcinoma cell viability – A549, calcein-AM fluorescence, 48 h, basal, profiling panel (AID 1162); note: test concentration not given here
# Conditions: higher = more signal
row,Compound,z-score
1,C=CC[C@@H]1C=C[C@H](ON=CC[C@@H]2C=C[C@H](OC(C)=O)[C@@H](COC(C)=O)O2)[C@@H](CO)O1,0.452
2,C=CC[C@@H]1C=C[C@H](ON=C(C)CCN2CCCc3nc(C)c(C)cc32)[C@@H](CO)O1,0.226
3,CC(=O)OC[C@H]1O[C@H](CC=NO[C@H](C)c2cn([C@@H]3COC[C@H]3O)nn2)C=C[C@@H]1OC(C)=O,0.674
4,CC(=O)OC[C@H]1O[C@H](CCON=C(C)CCN2CCCc3nc(C)c(C)cc32)C=C[C@@H]1OC(C)=O,0.235
5,CO[C@H]1COC(=O)[C@H](CCSC)NC(=O)CC=C[C@@H](C)[C@H](OC)COC(=O)[C@@H](OCc2ccccc2)C=C[C@@H]1C,-0.843
6,CN1CCc2nc(-c3ccccc3)c(-c3ccccc3)cc2C1,-0.244
7,CON=C(C)CCN1CCc2nc(-c3ccccc3)c(-c3ccccc3)cc2C1,-0.119
8,CCN1C(=O)[C@H]2[C@@H]3C(=CC[C@H]2C1=O)C(=O)[C@H]1O[C@H]1[C@H]3O,-0.163
9,CC(C)C(=O)N[C@H]1CCCN1C(=O)C=Cc1ccccc1,-0.0724
10,CCOC(=O)[C@H](CC(C)C)NC(=O)CCC1CC(OC(=O)NCc2ccc3c(c2)OCO3)CC2(CCCC(COC(=O)NCCC(C)C)O2)O1 (some centres not stated),0.0634
11,COC(=O)CC=C[C@@H](C)[C@@H](C=NOC[C@@H](O)COCc1ccco1)NS(=O)(=O)c1ccc(C)cc1,-0.393
12,CON=C(C)CCN1CCCCc2nc(C)c(C)cc21,1.03
13,CC(=O)OC[C@H]1O[C@H](CCON=C(C)C)C=C[C@@H]1OC(C)=O,0.191
14,O=C1CCCC=C1C(O)C1CCCCC1 (configuration not stated),-0.586
15,COC(=O)CC=C[C@@H](C)[C@@H](C=NOC[C@@H](C)[C@H](OCc1ccccc1)C(C)C)OC,-0.37
16,COC(=O)[C@H](C)NC(=O)CC=C[C@@H](C)[C@@H]1C=C[C@H](O)[C@@H](CO)O1,-0.244

row,Compound,z-score
1,C[C@@H](c1ccccc1)N1C(=O)[C@H]2[C@H]3[C@H](O)[C@H](O)CC(=NOCc4ccccc4)[C@@H]3CC[C@H]2C1=O,0.048
2,O=C1[C@H]2[C@H]3[C@H](O)[C@H](O)CC(=NOC[C@@H](O)COCc4ccco4)[C@@H]3CC[C@H]2C(=O)N1Cc1ccc2c(c1)OCO2,0.751
3,CCCNC(=O)OC[C@H]1O[C@H](CCON=C2C[C@@H](O)[C@@H](O)[C@@H]3[C@@H]4C(=O)N(CC)C(=O)[C@@H]4CC[C@@H]23)C=C[C@@H]1Oc1ccc(OC)cc1,0.778
4,CC(C)CON=C1C[C@@H](O)[C@@H](O)[C@@H]2[C@@H]3C(=O)N(Cc4ccc5c(c4)OCO5)C(=O)[C@@H]3CC[C@@H]12,0.606
5,COc1ccc(COC(=O)NN=C2C[C@@H](O)[C@@H](O)[C@@H]3[C@@H]4C(=O)N([C@@H](C)c5ccccc5)C(=O)[C@@H]4CC[C@@H]23)cc1,-0.173
6,C[C@@H]1CC[C@H]2C(=O)N3[C@@H](CC[C@@H](C)[C@@H]3c3ccc(Br)cc3)C(=O)N2[C@H]1c1ccc(Br)cc1,-0.569
7,CCOC(=O)CCN1C(=O)[C@H]2[C@H]3[C@H](O)[C@H](O)CC(=O)[C@@H]3CC[C@H]2C1=O,-0.856
8,COC(=O)[C@H](CCSC)NC(=O)CC=C[C@@H](C)CO,-0.493
9,CCOC(=O)[C@H](Cc1ccccc1)NC(=O)CCC1CC(OC(=O)NCc2cccc3ccccc23)CC2(CCCC(COC(=O)NCCOc3ccccc3)O2)O1 (some centres not stated),0.128
10,COc1ccc(COC(=O)NN=C2C[C@@H](O)[C@@H](O)[C@@H]3[C@@H]4C(=O)N(c5cccc(Oc6ccccc6)c5)C(=O)[C@@H]4CC[C@H]23)cc1,-0.777
11,COc1ccc(OC[C@@H]2CC3[C@@H](c4ccc(Br)cc4)[C@H](C)CC[C@H]3C(=O)O2)cc1 (some centres not stated),0.228
12,COC(=O)[C@H](C)NC(=O)CCC1CC(OC(=O)NCc2cccc3ccccc23)CC2(CCCC(COC(=O)NCCc3ccccc3OC)O2)O1 (some centres not stated),-0.932
13,COc1ccc(OC[C@@H](CO)OC)cc1,0.677
14,COc1ccc(COC(=O)NN=C2C[C@@H](O)[C@@H](O)[C@@H]3[C@@H]4C(=O)N(C[C@@H]5CCCO5)C(=O)[C@@H]4CC[C@@H]23)cc1,0.795
15,CCOC(=O)[C@H](CC(C)C)NC(=O)CCC1CC(OC(=O)NCc2ccc3c(c2)OCO3)CC2(CCCC(COC(=O)NCCOc3ccccc3)O2)O1 (some centres not stated),-0.253
16,C=CC[C@@H]1C=C[C@H](ON=C(C)CCN2CCCCc3nc(C)c(C)cc32)[C@@H](CO)O1,0.275
